ChEMBL document CHEMBL3988442, “University of Dundee, Small-Polar-MMV Screening Library” (2021)
In all, about 48,000 compounds went through this assay and about 13,000 (27%) showed an effect of 50% or more. This is one part of the list.

tested on: Wolbachia pipientis; assay: Anti-Wolbachia Cell-Based Screen; type: functional; parameters: scale not given: in the data most compounds retested in dose-response had high values; conditions: 5 µM

Compound	Percent Effect [%]
Cn1nnc2c1CCN(C(C(=O)N1CCCCC1)c1ccccc1)C2 (centres undefined)	4.107
Cn1cc(-c2nc(C3CCN(CC4CC4)CC3)cc3c2ncn3C)cn1	-12.1
CCc1nc2ccccc2c(=O)n1CC1(O)CCN(C(=O)C2CC2)CC1.Cl	111.9
Cc1ccc(CN2C[C@@H](c3ccccc3)[C@@]3(CCNC3=O)C2)o1	33.3
O=C(NC[C@@H]1CCCN1)c1cc(COc2cccc(C(F)(F)F)c2)[nH]n1	1.903
N#CC1(NC(=O)CNCCn2cccn2)CCCCC1	0.8723
Cc1ccc(NC2CCN(C(=O)CCc3c(C)noc3C)CC2)nn1	116
CC(=O)CCCC(=O)N(Cc1ccsc1)CC(C)C	-0.6388
O=C(N1CCCO1)[C@@]12CCO[C@@H]1CCN(Cc1cccs1)C2.O=C(O)C(F)(F)F	96.37
CC(C)CNC(=O)C[S+]([O-])Cc1csc(C2CCCCC2)n1 (centres undefined)	-4.765
O=C(CN1CCc2c(ncn2C2CC2)C1)NC1CCN(C2CC2)CC1	121.2
O=C(O)c1ccccc1-c1ccc(CN2CCC(CO)CC2)cn1	112.1
CC(=O)NC1Cc2ccc(S(=O)(=O)NCCNc3ccccn3)cc2C1 (centres undefined)	74.28
c1ccc(-c2nnc3sc(CCN4CCCCCC4)nn23)cc1	117.6
CC1=Nc2c(c(=O)[nH]n2C2CCOCC2)C(c2cccc(Br)c2)S1 (centres undefined)	2.755
CN(C)CCCn1ccnc1C1CCN(c2cccc(C(=O)O)n2)CC1	-0.5716
Cn1c2ncccc2c(=O)n1CC(=O)Nc1ccc(F)c(F)c1	107.1
CN(Cc1nnc(C2CC2)o1)CC1CCCN1c1cccnn1 (centres undefined)	15.59
COc1ccccc1CCN(C)C(=O)NC(C)c1nncn1C (centres undefined)	3.532
CN(C)C(=O)CN1C[C@H]2CCN(C(=O)c3ccncc3)CC[C@H]2S1(=O)=O	6.618
Cc1cc(C2CCCN(C(=O)COc3ccc(F)cc3F)C2)n[nH]1 (centres undefined)	-1.844
CCN1CCCC(O)(CNCc2ccccn2)C1 (centres undefined)	-18.44
CCSc1ccccc1C(=O)NCCn1nc(-n2cncn2)ccc1=O	112
N#Cc1cccc(CNC(=O)NC2CCN(CC(F)F)CC2)c1	-0.5422
CCS(=O)(=O)c1ccc2oc([C@H]3CCN(Cc4ccccn4)C3)nc2c1	-4.332
Cc1cc(C)cc(C(C(=O)O)N(C)CCCN2CCOCC2)c1 (centres undefined)	10.88
c1cnn(CCNCc2nnc(C3CC3)o2)c1	-6.862

Compound	Percent Effect [%]
CCCc1noc(CCCC(=O)N2CCCC(n3ccnc3C)C2)n1 (centres undefined)	-4.622
CNC(=O)[C@@H](C1CCCCC1)N1CCC[C@H]1C(=O)N(C)CCN(C)C.Cl.Cl	6.649
CC(C)C(C)(C#N)NC(=O)Cn1cc(I)cn1 (centres undefined)	3.38
Nc1nc2nc(C3CCCN(C(=O)c4cnccn4)C3)ccc2s1 (centres undefined)	126
Nc1cc2c(nn1)CCN(C(=O)CC1CCCC1)C2	-4.566
Cc1cccc(CN2CCOC3(COCCN(CCN(C)C)C3)C2)n1.O=C(O)C(F)(F)F.O=C(O)C(F)(F)F.O=C(O)C(F)(F)F (centres undefined)	-6.557
O=C(O)C(F)(F)F.O=C1CO[C@@H]2CN(CC3CC3)C[C@H]2N1Cc1cccc(F)c1	2.959
Cc1ncc(CNc2cnccc2CO)s1	7.83
CCCC(C)CS(=O)(=O)NCCc1csc(N2CCCC2)n1 (centres undefined)	5.842
CC1CCN(CC(=O)NC(C#N)c2cnn(-c3ccccc3)c2)CC1 (centres undefined)	-3.926
OCC1CCCCN1CCn1ccnc1-c1nc2ccccc2[nH]1 (centres undefined)	1.292
Cc1ccc(-c2n[nH]cc2CNCC2CCN(CC(C)O)CC2)cc1 (centres undefined)	92.7
Cc1cc(C)c2nc(C)cc(C(=O)NC(C)c3nnn[nH]3)c2c1 (centres undefined)	1.105
Cn1cc(CN2CCC3(CCC(C(=O)NCC4CC4)C3)CC2)cn1.O=C(O)C(F)(F)F (centres undefined)	38.61
Cc1nnc([C@@H]2C[C@H]3CN(C(=O)c4sccc4C)C[C@H]3O2)[nH]1	-0.8336
CC(C)Oc1cccc(C(=O)C2CCCN(C(=O)c3ccccn3)C2)c1 (centres undefined)	-12.09
c1cnc(NCc2n[nH]c3c2CCN(Cc2ccncc2)C3)nc1	-7.099
CN(C(=O)c1ccncc1Cl)c1ccccc1S(C)(=O)=O	-0.2522
COCc1nc2n(n1)CCCC2Nc1nc(C2CC2)ns1 (centres undefined)	-6.792
Cc1nc(C2CCCN(C(=O)CCCn3cccn3)C2)no1 (centres undefined)	10.77
O[C@H]1CCN(CC2CCOC2)[C@H]1Cc1ccncc1 (some centres undefined)	-12.65
COCCOc1ccc(NC(=O)C2CCC2)cn1	-0.09217
O=C(O)C(F)(F)F.OCCOCc1n[nH]c2c1CN(Cc1ccco1)C2	3.715
Cc1occc1C(=O)N1CCc2c(CNS(C)(=O)=O)cncc2C1.Cl	99.94
CC(C)CCN1CCC2(CC1)CN(C(=O)c1cnccn1)CCO2.O=C(O)C(F)(F)F	-8.642
CCN(CC)C(=O)[C@@H]1C[C@H](N)CN1c1nnc(-c2ccccc2)s1	5.055
Cc1cnn(C2CCCN(C(=O)CCc3nccs3)C2)c1 (centres undefined)	-0.76
